Source: PubChem BioAssay (The Scripps Research Institute Molecular Screening Center)
GPR151 activ = activators of human GPR151, primary screen, cell-based, PathHunter beta-arrestin, luminescence | G-protein coupled receptor 151 (Homo sapiens), Q8TDV0 | PathHunter beta-arrestin GPR151 cells | activation, % at 11.2 µM | actives 1% (n = 650,000) | AID 1508602, 2020; in the data active = activation above about 4.9%;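 also: 0% = median of compound wells and 100% = cells with positive control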
MITF primary = MITF inhibitors, primary screen, biochemical, AlphaScreen, human | actives 0.91% (n = 650,000) | Microphthalmia-associated transcription factor (Homo sapiens), O75030 | inhibition, % at 2.6 µM | AlphaScreen MITF homodimerization, bead proximity signal; in the data active = inhibition above about 50%;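 also: 0% = vehicle wells with protein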
TEAD-YAP block = TEAD-YAP interaction inhibition, primary screen, TEAD-YAP interaction inhibitor project, luminescence, HEK-TIYL cells; TEAD-Gal4/YAP UAS-luciferase luminescence; inhibition, % at 9.12 µM; actives 1.4% (n = 640,000); in the data active = inhibition above about 32%;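 also: 0% = median of test compound wells and 100% = reference inhibitor wells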
FBW7 activator = FBW7 E3 ligase activators, primary screen, biochemical, AlphaScreen, human; normalized activity (activation), % at 26.1 µM; AlphaScreen FBW7–phospho-cyclin E peptide binding, activator screen; actives 0.13% (n = 650,000); in the data active = normalized activity above about 1.9%;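 also: purified mutant Fbw7 with reduced substrate affinity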
GPR151 confirm = GPR151 activators, triplicate retest, confirmation, cell-based, PathHunter beta-arrestin, luminescence. GPR151 PathHunter beta-arrestin cells, 90 min; % of EA-reagent control over plate median. shares compounds with GPR151 activ. activation, % at 11.2 µM. AID 1508609, 2020. 6,700 tested, under 10 active;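 active = mean percent activation across replicates above the confirmation screen cutoff of 4.91%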
GPR119 counter = GPR119 activators in beta-arrestin cells, counter-screen for GPR151 activator project, cell-based, PathHunter beta-arrestin, luminescence, triplicate; shares compounds with GPR151 activ; 90 min; 0 = compound-well median, 100 = enzyme-acceptor control; activation, % at 11.2 µM; actives 0.3% (n = 6,700); AID 1508611, 2020;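 active = mean percent activation in the counterscreen above 29.09%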;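 also: counterscreen on off-target GPR119 to flag nonselective hits from the GPR151 activator screen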
Target sequence (Q8TDV5 whole entry, looked up): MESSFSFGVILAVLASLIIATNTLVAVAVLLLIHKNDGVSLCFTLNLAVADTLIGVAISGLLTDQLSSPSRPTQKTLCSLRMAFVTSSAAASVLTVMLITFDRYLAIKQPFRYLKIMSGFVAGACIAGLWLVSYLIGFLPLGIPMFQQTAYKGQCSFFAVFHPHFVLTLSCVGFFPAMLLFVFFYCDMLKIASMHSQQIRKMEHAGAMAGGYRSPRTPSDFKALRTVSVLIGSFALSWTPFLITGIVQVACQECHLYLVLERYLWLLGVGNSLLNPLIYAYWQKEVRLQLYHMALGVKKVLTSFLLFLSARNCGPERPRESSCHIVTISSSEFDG
Numbers without * were called inactive; . = no result given; ! = not confirmed by another sample. Most compounds without a hit are left out; they make up all but 3.5% or so of the library.

SMILES	GPR151 activ	MITF primary	TEAD-YAP block	FBW7 activator	GPR151 confirm	GPR119 counter
COC(=O)c1ccc(CNCCC2CCC(=O)N2Cc2ccc(C(F)(F)F)cc2)cc1 (centres undefined)	1	1	11	0	.	.
COC(=O)c1c(NC(=O)CSc2nnc(C)s2)sc(C(C)=O)c1C	7.4*	5	3	0	0	7
Fc1ccc(C2CC(c3ccc(Br)cc3)=NN2c2nc(-c3ccccc3)c3cc(Br)ccc3n2)cc1 (centres undefined)	5.8*	-2	5	0	0	2
Fc1ccc(C(CCCN2CCN3CCCC3C2)c2ccc(F)cc2)cc1 (centres undefined)	1	-4	-1	0	.	.
Cc1nnc(N/N=C/c2ccccc2)[nH]c1=O	0	-7	-4	0	.	.
Cc1cccn2cc(-c3ccc(NC(=O)CC(C)C)cc3)nc12	-4	10	-43	0	.	.
Cc1noc(C)c1-c1nc(N)c2ncn(Cc3ccc(C(F)(F)F)cc3)c2n1	5.8*	12	-15	0	-1	-9
CCOc1ccc(N2CCN(CCNC(=O)Nc3cccc(Cl)c3)CC2)cc1	5.5*	21	-1	0	0	4
Cc1cccn2c(=O)c(/C=C(\C#N)C(=O)N3CCCCC3)c(Oc3ccc(F)cc3)nc12	5.7*	-16	11	0	0	-11
O=C1N[C@@H](CO)C(=O)N2CCN(Cc3cnn(-c4ccccc4F)c3)C[C@H]12	-1	-13	-1	0	.	.
FC1(F)C(F)(F)C(F)(F)C2(F)C(F)(F)C(F)(F)C(F)(F)C(F)(F)C2(F)C1(F)F (centres undefined)	5.1*	1	3	0	0	-6
COc1ccc(CN(Cc2ccccn2)S(=O)(=O)c2ccc(F)cc2F)cc1OC	0	4	5	0	.	.
COc1ccc(CN2CCN(Cc3cccn3C)CC2)c(OC)c1OC	0	46	1	0	.	.
COc1cc(OC)nc(CSCC(=O)N2CCN(CC(=O)N3CCOCC3)CC2)n1	5.2*	8	1	0	0	-12
C=CCOC(=O)C1=C(C)N2CCSC2=C(C#N)C1c1ccco1 (centres undefined)	5.1*	6	-12	0	2	7
Cc1ccc(Cl)cc1NC(=O)c1cnn2cccnc12	1	-7	-25	0	.	.
CCOc1ccc(CN[C@H]2C[C@@H](C(=O)NCCOC)N(Cc3ccc(Cl)cc3)C2)cc1	0	3	-1	0	.	.
CCOC(=O)c1cc2c(c(CSc3nc4ccccc4c(=O)n3Cc3cccs3)c1)OCOC2	1	1	-9	0	.	.
Cc1ccc(C(=O)CCC(=O)OCC(=O)Nc2ccccc2C#N)cc1	-1	8	13	0	.	.
Cc1ccccc1C1=NC(c2ccccc2C)ON1 (centres undefined)	-1	1	-12	0	.	.
Cc1ccccc1OCC(=O)N(C(C)C)C(C)C	8.9*	5	13	0	0	7
COc1ccccc1CNC(=O)c1nn(C)c2c1COc1ccccc1-2	0	8	-15	0	.	.
O=C1C2C3CCC(C3)C2C(=O)N1c1ccc(O)cc1 (centres undefined)	2	3	-4	0	.	.
CS(=O)(=O)Nc1ccc(C(=O)Nc2ccc3ccccc3c2)cc1	-3	1	-35	0	.	.
COc1ccc(CN2CCNC(=O)C2CC(=O)NC2CC2)cc1OC (centres undefined)	1	-5	1	0	.	.
SMILES	GPR151 activ	MITF primary	TEAD-YAP block	FBW7 activator	GPR151 confirm	GPR119 counter
O=C(Nc1ccc(Cl)cc1)Nc1nnc(N2CCCCCC2)s1	1	4	-15	0	.	.
O=C(OCCN1CCOCC1)c1cccc(Br)c1	8.3*	-3	-28	0	-1	-12
COc1cccc(C(=O)N2CCN(Cc3ccc(SC)cc3)CC2)c1	-2	37	20	0	.	.
Cc1c(Cl)cccc1NC1OC(=O)c2ccccc21 (centres undefined)	0	-3	1	0	.	.
Cc1ccc(C)n1-c1ccc(-c2ccnc(-c3ccncc3)n2)cc1	5.4*	6	4	0	0	0
COc1ccc(C(=O)/C=C/Nc2cccc([N+](=O)[O-])c2)cc1OC	8.7*!	-1	-36	0	0	-9
Nc1nc(Cl)cc(NCCN2CCOCC2)n1	2	10	9	0	.	.
N#Cc1ccc(OCC(=O)OCC(=O)Nc2ncc(Cl)cc2Cl)cc1	5.6*	-4	0	0	0	-8
COc1cc(Nc2nc(NCc3cccnc3)c3ncn(-c4ccccc4)c3n2)cc(OC)c1OC	1	12	1	0	.	.
NC(=O)C1CCN(C(=O)CCc2nc3ccccc3n2-c2ccccc2)CC1	-2	5	1	0	.	.
Cc1cc(S(=O)(=O)NC2CCCCC2)ccc1OCC(=O)NC(C)C	1	-9	8	0	.	.
COc1ccc(/C=C2\SC(=N)N(c3nccs3)C2=O)cc1OC	5.7*	-4	1	0	0	-3
COc1ccc(C(=O)OCC(=O)c2ccc([N+](=O)[O-])cc2)cc1	0	1	5	0	.	.
CCOc1ccc(NC(=O)CSc2nc3ccc(Br)cc3c3nc4ccccc4n23)cc1	0	-2	6	0	.	.
COc1cc2nc(Nc3ccc4ncccc4c3)nc(Nc3ccc4c(c3)OCO4)c2cc1OC	7.7*	5	1	0	0	-7
CC(CCc1ccccc1)NC(=O)Cn1c(CO)nc2ccccc21 (centres undefined)	6.2*	-11	5	0	0	10
